Growth data for 82 compounds are collected here from PubChem BioAssay (NCI).

Compounds without any hit were thinned out: in the full panel of roughly 83,000, 20% have a hit.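 Interpretation: 100, growth as untreated; towards 0, rising growth inhibition; 0, no net growth; 0 to -100, cell death. Compounds scoring below 10 were considered active.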 Active and inactive are the calls of the source.

The subject of the test is HL-60(TB) leukemia. Briefly: NCI-60 one-dose screen, 48 h (100 = growth as untreated, 0 = no growth, -100 = all killed). Conditions: 10 µM unless noted.

With `CN(C)CCCNC(=O)c1cncnc1Nc1ccc2c(ccn2Cc2cccc(F)c2)c1`, the growth is 93.3% (inactive). Then `Nc1nnc2cc(F)ccc2n1`, with 107% (inactive); and `N#Cc1nn(-c2cc(=O)[nH]c3ccc(Br)cc23)c(N)c1C#N`, with -11.2% (active). Next, `COc1cc(-c2nc(C(=O)Nc3ccc(C)cc3)nn2-c2ccc(F)c(F)c2)cc(OC)c1OC`: 100% (inactive); `CN1CCN(Cc2ccc(NC(=O)c3cncc(C#Cc4c(N)ncc5ccccc45)c3)cc2C(F)(F)F)CC1`: -53.2% (active); `CN(C)CCCN1c2ccccc2Sc2ccc(C(F)(F)F)cc21`: 0.95% (active). Next, `Cc1[nH]c(C(=O)Nc2ccc(C(=O)NCCN)cc2OC(C)C)c(Cl)c1Cl`: -21.3% (active); `CCSc1ccc([C@@H]2[C@@H](N)C(=O)N2c2cc(OC)c(OC)c(OC)c2)cc1`: -40.5% (active).

For `Clc1ccc(C2=Nn3c(nnc3-c3cc(Cl)cc(Cl)c3Cl)SC2)cc1`, the growth was -15% (active). Next, `CC(=O)Nc1c(Cl)cc(Cl)c2c1Cc1cc([N+](=O)[O-])ccc1-2`: 89.8% (inactive); `COc1ccc(C(O)c2cc3c(N)c(C(=O)Nc4cccc(OC)c4)sc3nc2C)cc1` (configuration not stated): -55.9% (active).

On to `COc1ccc(C2=C/C(=C\c3ccc(Cl)cc3)C(=O)NN2C(=S)NN)cc1`, for which the growth was 93.3% (inactive). Then `O=C1C[C@H](N2C(=O)c3ccccc3S2(=O)=O)C2CO[C@@H]1O2`, with 106% (inactive).

In the case of `CC(C)(C)c1ccc2oc(=O)n(SC(Cl)(Cl)Cl)c2c1`, the growth is 70.2% (inactive).

Regarding `Cc1ccc(/C=C(\C#N)c2cc3ccccc3[nH]2)cc1`, the growth is 22.8% (inactive). Turning to `CC1(C)N=C(N)N=C(N)N1c1cccc(C#N)c1`, the growth is 35.7% (inactive). Then `Nc1c(C(=O)Nc2cccc3ccccc23)sc2nc3c(cc12)CCCC3`, with -11.1% (active); and `O=C(O)/C=C/c1ccc2c(c1)CCC2`, with 110% (inactive); and `COc1ccccc1/C=C1\COc2ccc(O)cc2C1=O`, with 1.08% (active). Take `CCOC(=O)c1cnn(-c2nc(-c3ccc(F)cc3)c(C#N)c(N3CCOCC3)n2)c1N`: the growth is 93.1% (inactive). Next, `C[C@@H]1CC[C@@H]2[C@@H]1[C@H](OC(=O)/C=C/c1ccccc1)[C@]1(c3ccccc3)C[C@@H](NC(=O)CO)[C@@]2(C)O1`: 97.7% (inactive).

As to `O=C1OCC2=C1C(c1cccc(F)c1)c1cc3c(cc1N2CCO)OCO3` (configuration not stated), the growth is -28.9% (active). Next, `Cc1ccc(Nc2cc(Cl)c([N+](=O)[O-])cc2[N+](=O)[O-])cc1`: 6.39% (active). Next, `COc1ccc(/C=C/C(=O)/C=C/c2cc3ccc(Cl)cc3[nH]c2=O)cc1`: 71% (inactive); `COC(=O)C(c1ccccc1)C(CC(=O)c1ccccc1)c1ccccc1` (configuration not stated): 92.5% (inactive); `O=C(Nc1ccc2c(c1)OCCO2)C(=O)c1c[nH]c2ccccc12`: 13.7% (inactive).

With `CN(C)CC(=O)c1ccc2cc(Br)c3ccccc3c2c1`, the growth is 53.4% (inactive). Next, `CN(C)c1ccc(CNCCO)cc1`: 96.1% (inactive). Then `COc1cc(/C=C2\C(=O)ON=C2C)cc(OC)c1OC`, with 98.1% (inactive).

With `CCCCCOC(=O)c1cccc(NC(=O)CN(CC)CC)c1`, the growth was 101% (inactive).

With `OCCN1CCN(CC/C=C2/c3ccccc3Sc3ccc(C(F)(F)F)cc32)CC1`, the growth is 73.1% (inactive).

As to `O=C1CC2c3cc(-c4cc5ccccc5o4)ccc3CCN2C(=O)N1c1ccccc1` (configuration not stated), the growth was 69.9% (inactive). Then `O=C(Cc1ccccc1)Nc1nnc(NC2CCN(c3nnc(NC(=O)Cc4ccccc4)s3)CC2)s1`, with 96.7% (inactive); and `COC(=O)N[C@@H](C)CNc1nccc(-c2cn(C(C)C)nc2-c2cc(Cl)cc(NS(C)(=O)=O)c2F)n1`, with 26.6% (inactive). Regarding `CCN(CC)S(=O)(=O)c1ccc2[nH]c(=O)cc(C(=O)Nc3ccc(OC)cc3OC)c2c1`, the growth is 101% (inactive). Next, `N=C(N)c1ccc(-c2ccc(-c3ccc(Cl)cn3)s2)cc1`: -45.8% (active); `COc1cc(N=Nc2ccc(O)c3ncccc23)c2ncccc2c1`: -14.1% (active). Turning to `CCCn1c(N)c(C(=O)CNc2ccc(I)cc2)c(=O)[nH]c1=O`, the growth was -5.9% (active). Then `CC(=O)Oc1ccc(C(OC(C)=O)OC(C)=O)cc1`, with 90.3% (inactive).

For the compound `COc1cc(NN=C(c2ccc(O)cc2)c2ccc(O)cc2)c([N+](=O)[O-])cc1[N+](=O)[O-]`, the growth is 133% (inactive). Then `Fc1ccc2nc3c(cc2c1)CSc1nnc(-c2ccc[nH]c2=S)n1N3`, with 106% (inactive). Next, `CC(C)(C)c1ccc(C(O)CCCN2CCC(C(O)(c3ccccc3)c3ccccc3)CC2)cc1` (configuration not stated): -51.9% (active); `Cc1ccc(C)c(COc2cc(NC(=O)c3ccc4c(c3)OCO4)ccc2N(C)S(C)(=O)=O)c1`: -5.51% (active). Then `O=C(O)CCN1CCN(c2cccc(Cl)c2)CC1`, with 97% (inactive); and `COC(=O)[C@]12CC[C@@H](C)[C@H](C)[C@@H]1C1=CC[C@@H]3[C@@]4(C)C(C=O)=C[C@@](C)(CO)C4=CC[C@@]3(C)[C@]1(C)CC2`, with 16.1% (inactive). For `CN1CCN(c2nc3scc(-c4ccccc4)c3c(=O)[nH]2)CC1`, the growth is 90.8% (inactive). On to `O=c1[nH]ccc2c(S(=O)(=O)N3CCCNCC3)cccc12`, for which the growth was 87.1% (inactive). Take `O=c1[nH]nc(-c2ccccc2)c2sc3ncc(-c4ccc(Br)cc4)n3c12`: the growth was 12.7% (inactive). Turning to `COc1ccc(-c2cnoc2-c2cc(OC)c3c(c2)OCCO3)cc1`, the growth was -27.4% (active).

With `COc1ccc(C(=O)N/N=C/c2cc(C(F)(F)F)ccc2Cl)cc1`, the growth is 100% (inactive).

For the compound `COc1ccc(/C=C2\CCCC3=C2NC(N)=NC3c2ccc(OC)c(OC)c2)cc1OC` (configuration not stated), the growth was 42.4% (inactive). On to `COc1ccc(N=Cc2c(O)ccc3c2oc2cc(Cl)c(O)c(Cl)c23)cc1`, for which the growth was 86.6% (inactive). Next, `C=C1C(=O)O[C@H]2[C@H]1CC/C(CNC(=O)CCc1ccc(OC)cc1)=C\CC[C@@]1(C)O[C@@H]21`: 3.96% (active); `Cn1c(O)c(N=NC(=O)c2cc(-c3ccccc3)on2)c2ccccc21`: 80.8% (inactive). Then `O=C1/C(=C/c2ccc(-c3ccc(Cl)cc3)o2)SC(=S)N1CCc1ccc(O)cc1`, with 8.32% (active); and `COc1ccc(C(=O)Nc2ccc3nc(N4CCCCC4)cc(C)c3c2)cc1OC`, with 60.3% (inactive); and `Cc1ccc(Nc2oc(-c3ccccc3)nc2[P+](c2ccccc2)(c2ccccc2)c2ccccc2)cc1`, with -32.5% (active).

In the case of `Cc1cccc(NC(=O)Cn2cc(CN3CCN(c4ccnc5cc(Cl)ccc45)CC3)nn2)c1`, the growth is 89.1% (inactive). Then `Clc1ccc(/C=C/c2nc(N3CCOCC3)c3nc(Cl)c(Cl)cc3n2)cc1`, with 98.4% (inactive). Then `COc1ccc(/C=C2\N=C(c3cccnc3)N(c3ccccc3)NC2=O)cc1`, with 95% (inactive); and `CCN(CC)CCN1CC(O)=C(c2nc(-c3ccc(Cl)cc3)cs2)C1=N`, with -33.7% (active). `C=C1C(=O)O[C@H]2[C@H]1CC/C(COC(=O)N[C@@H](Cc1c[nH]c3ccccc13)C(=O)OC)=C\CC[C@@]1(C)O[C@@H]21`: the growth is -52.6% (active). Then `CCOc1cccc2c(NC(C)CCCN(CC)CC)c(C)cnc12` (configuration not stated), with 105% (inactive). Then `O=C1/C(=C/c2cccc3cnccc23)Cc2cc(F)ccc21`, with 105% (inactive). Next, `O=C(Nc1ccc(Br)cc1)C1=NCCCCN1`: 98% (inactive).

Regarding `OC(c1cccc(OCc2ccccc2)c1)c1nnc(-c2ccccc2)o1` (configuration not stated), the growth was 96.3% (inactive). Then `C=C(NC(=O)[C@H](C(C)C)N(C)c1cccc2[nH]ccc12)C(=O)OC`, with 109% (inactive).

Consider `COc1ccc2c(c1)c(-c1ccc(-c3cn(C)c4ccc(OC)cc34)o1)cn2C`, for which the growth was -23% (active).

Take `O=C1OC(=O)C2C1C1(Cl)C(Cl)=C(Cl)C2(Cl)C2C(=O)OC(=O)C21` (configuration not stated): the growth was 98% (inactive). Then `CCc1ccc(C(c2ccc(CC)cc2)C(Cl)(Cl)CCl)cc1`, with 77.2% (inactive); and `O=C1c2ccccc2C(=O)c2c1cccc2-n1nnc2ccccc21`, with 82.1% (inactive); and `O=C1/C(=C/c2ccc(O)cc2)Oc2ccc(Cl)cc21`, with 81% (inactive).

As for `C[C@H]1[C@H]2[C@H]3CC[C@@H]4[C@@]5(C)C/C(=C/c6ccco6)C(=O)C(C)(C)[C@@H]5CC[C@@]4(C)[C@]3(C)CC[C@]23CO[C@]1(C)[C@@H](C(=O)/C=C\c1ccco1)C3`, the growth was 95.8% (inactive). On to `CN=C(NC)N/N=C(C)\C=N\NC(=NC)NC`, for which the growth is 99% (inactive). Next, `COc1ccc2c(O)c(/C=C3\N=Nc4ccccc43)oc2c1C[C@H]1CCNC[C@H]1F`: 14.4% (inactive); `Cc1[nH]c2ccccc2c1/C=N/Nc1ncnc2sc3c(c12)CCN(CC(=O)OC(C)(C)C)C3`: 12.5% (inactive). Next, `Cc1cn(C2CC(N=[N+]=[N-])C(COP(=O)(O)OP(=O)(O)OP(=O)(O)O)O2)c(=O)[nH]c1=O` (configuration not stated): -96.5% (active); `O=S(=O)(OCCO)c1ccccc1`: 107% (inactive); `N#Cc1c(NC(=O)NCc2ccccc2)sc2c1CCCC2`: -4.95% (active). Next, `CC1(C)N=C(N)N=C(N)N1c1ccc(Cl)cc1`: 51.6% (inactive). Regarding `COc1cc([C@@H]2c3cc4c(cc3[C@H](OC3OC5COC(c6ccccc6)OC5C(O)C3O)[C@H]3COC(=O)[C@H]23)OCO4)cc(OC)c1OC` (some centres not stated), the growth was -33.6% (active). Next, `CN1CCC(COc2cnc(-c3cccc(Cn4nc(-c5cccc(C#N)c5)ccc4=O)c3)nc2)CC1`: 95.3% (inactive).
